Screens: PubChem, National Center for Advancing Translational Sciences (NCATS)
BAZ2B block – qHTS Assay for Inhibitors of BAZ2B. AID 504333, 2011. AlphaScreen BAZ2B-H3K14Ac peptide displacement. actives 4.4% (n = 360,000). Bromodomain adjacent to zinc finger domain protein 2B (Homo sapiens), Q9UIF8. Potency, µM (highest dose often 114 µM), inactives show at the top dose activity change, negative = inhibition, hits mostly inhibitors; note: potency is the fitted concentration of half-maximal effect; % is set by controls: 0 for no effect and ±100 for the full control effect; nearly all actives have a fitted effect of over 60% in size
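Inhibition is scored as reduced AlphaScreen emission. The BAZ2B/b-H3(5-23)K14Ac complex (50 nM each) in PBS pH 7.4, 0.01% Tween-20 meets compound (up to 110 uM) for 30 min at RT before bead addition.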
PI5P4K alpha inh – qHTS for Inhibitors of phosphatidylinositol 5-phosphate 4-kinase (PI5P4K); PI5P4Kalpha enzyme, ADP-Glo luminescence, 60 min; active compounds read low; max response, %; actives 1.2% (n = 330,000); AID 652105, 2013; active = max response of -50% or lower; inconclusive = between -30% and -50%; inactive = -30% or higher; note: value at the top dose of about 77 µM; % is set by controls: 0 for no effect and ±100 for the full control effect
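ADP-Glo luminescence end-point after a 60 min room-temperature kinase reaction. PI5P4Kalpha and substrate in HEPES pH 7.4 buffer with EGTA, 0.1% CHAPS and 5% DMSO; ATP at 5 microM final.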
JMJD2A Tudor inh – qHTS Assay for Inhibitors of JMJD2A-Tudor Domain. Lysine-specific demethylase 4A (Homo sapiens), O75164. AlphaScreen JMJD2A-Tudor / H3K4me3 peptide binding. Potency, µM (top dose mostly 114 µM), inactives show at the top dose activity change, negative = inhibition, most hits filed as inhibitors. actives 4.4% (n = 390,000). AID 504339, 2011; note: potency is the fitted concentration of half-maximal effect; % is set by controls: 0 for no effect and ±100 for the full control effect; nearly all actives have a fitted effect of over 50% in size
G9a block – qHTS Assay for Inhibitors of Histone Lysine Methyltransferase G9a; Histone-lysine N-methyltransferase EHMT2 (Homo sapiens), Q96KQ7; G9a H3K9 monomethylation, AlphaScreen, 2 h; Potency, µM (top dose mostly 102 µM), inactives show at the top dose activity, negative = inhibition, usual class: inhibitors; actives 8.8% (n = 350,000); note: potency is the fitted concentration of half-maximal effect; % is set by controls: 0 for no effect and ±100 for the full control effect; nearly all actives have a fitted effect of over 75% in size
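G9a (20 nM) preincubated 15 min RT with compounds, then 500 nM biotinylated H3K9 peptide and 20 uM SAM added; 2 h RT reaction. Monomethyl-H3K9 product detected by AlphaScreen with anti-H3K9me1 antibody, streptavidin donor and anti-rabbit IgG acceptor beads.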
PLK1 PBD inh – qHTS for Inhibitors of PLK1-PDB (polo-like kinase 1 - polo-box domain): Primary Screen; Plk1 PBD binding of FITC phosphopeptide, fluorescence polarization; Potency, µM, inactives show max response, negative = inhibition, hits mostly inhibitors; actives 2.8% (n = 360,000); note: potency is the fitted concentration of half-maximal effect; series mostly up to about 57 µM; % is set by controls: 0 for no effect and ±100 for the full control effect; nearly all actives have a fitted effect of over 65% in size
HP1b binding inh – HTS for Inhibitors of HP1-beta Chromodomain Interactions with Methylated Histone Tails; Chromobox protein homolog 1 (Homo sapiens), P83916; Potency, µM (top dose mostly 114 µM), for inactives: at the highest dose activity change, negative = inhibition, hits mostly inhibitors; AID 540317, 2011; actives 0.56% (n = 390,000); AlphaScreen HP1-beta / biotin-H3K9me3 peptide binding; note: potency is the fitted concentration of half-maximal effect; nearly all actives have a fitted effect of over 70% in size
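HP1-beta protein (50 nM final) preincubated 30 min at room temperature with biotinylated H3(1-18)K9me3 peptide (50 nM) in PBS pH 7.4, 0.01% Tween-20, then compound added for 30 min. AlphaScreen streptavidin donor/nickel chelate acceptor beads (10 ug/mL final), 30 min dark, luminescence read.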
Active calls of the source: *; [ ] = another dose, or the depositor's remark. Compounds with a hit are over-represented: about 12% of the library has one in this group of screens. Unless noted, calls come from the whole dose curve; as a rule, active = well fitted curve in the direction sought with a large enough effect; inconclusive = small, poorly fitted or top-dose-only effect, or another doubt; inactive = no such curve, though single readings can be large; an effect the other way counts as inactive or inconclusive.

`CCOC(=O)N1CC=C2C(C#N)=C(N)C(C#N)(C#N)[C@H](c3cccs3)C2C1` (stereo partly drawn) gave BAZ2B block 3%, PI5P4K alpha inh 2, JMJD2A Tudor inh -15%[57.1 µM], G9a block 4%[59 µM], PLK1 PBD inh -14% and HP1b binding inh 50%.
For COc1ccc(CCNC(=O)c2cc3c(=O)n4cccc(C)c4nc3s2)cc1OC the results were BAZ2B block 10%, PI5P4K alpha inh 1, JMJD2A Tudor inh -4%, G9a block 28µM*, PLK1 PBD inh 2% and HP1b binding inh 16%.
CCN(C(=O)Cc1cccs1)c1nnc(-c2cccnc2)s1 was read as BAZ2B block inconclusive, PI5P4K alpha inh 6, JMJD2A Tudor inh -19%, G9a block 2.8µM*, PLK1 PBD inh -3% and HP1b binding inh 34%.
`COc1cc(/C=N/NS(=O)(=O)c2ccc3ccccc3c2)ccc1OCc1ccc(C(=O)O)cc1` gave BAZ2B block -25%, PI5P4K alpha inh 0, JMJD2A Tudor inh -20%, G9a block 50µM*, PLK1 PBD inh -12% and HP1b binding inh 22%.
For CCN(CC)S(=O)(=O)c1cccc(-c2nc3n(n2)Cc2ccccc2-3)c1 the results were BAZ2B block -33%, JMJD2A Tudor inh -32%, G9a block 50µM*, PLK1 PBD inh -6% and HP1b binding inh 24%.
`CCN(CC)C(=O)CC(c1cc(OC)c(OC)c(OC)c1)c1c(O)cc(OC)cc1OC` (stereo not drawn) gave BAZ2B block 1%, PI5P4K alpha inh 0, JMJD2A Tudor inh -21%, G9a block 18%[12.7 µM], PLK1 PBD inh -4% and HP1b binding inh 35%.
O=C1OC[C@H]2CCCN2C(=O)[C@@H](CC(=O)N(CCO)Cc2ccccc2)C/C=C\CC[C@H]1Cc1ccc(F)cc1 was read as PI5P4K alpha inh -2, JMJD2A Tudor inh -13%, PLK1 PBD inh 5% and HP1b binding inh 39%.
O=C(O)CCCC(=O)Nc1nc2n(n1)C(c1ccc(F)cc1)CC(c1ccc(Cl)cc1)N2 (stereo not drawn) was read as BAZ2B block 50µM*, JMJD2A Tudor inh inconclusive, G9a block -44%[12.7 µM], PLK1 PBD inh -7% and HP1b binding inh 37%.
`COCCNc1nc(NCc2cccc(OC)c2)c2sccc2n1` gave PI5P4K alpha inh -4 and PLK1 PBD inh 3%.
Screening Oc1cccc(C(=S)N2CCN(Cc3ccccc3)CC2)c1 returned BAZ2B block -27%, PI5P4K alpha inh -11, JMJD2A Tudor inh inconclusive, G9a block inconclusive, PLK1 PBD inh 15µM* and HP1b binding inh inconclusive.
For Cc1ccc(/C=C/S(=O)(=O)NCC(=O)OCC(=O)Nc2ccc(C(=O)N(C)C)cc2)cc1 the results were BAZ2B block 13%, PI5P4K alpha inh 3, JMJD2A Tudor inh -4%, G9a block 19%[12.7 µM], PLK1 PBD inh -1% and HP1b binding inh 30%.
For Cc1ccc(S(=O)(=O)N/N=C/c2c(F)cccc2Cl)cc1 the results were BAZ2B block -3%, PI5P4K alpha inh 5, JMJD2A Tudor inh 4%, G9a block inconclusive, PLK1 PBD inh inconclusive and HP1b binding inh 34%.
Screening NC(=O)c1ccc(NC(=O)C2CC(=O)N(c3ccc4c(c3)OCCO4)C2)cc1 (stereo not drawn) returned BAZ2B block -6%, PI5P4K alpha inh -5, JMJD2A Tudor inh -11%, G9a block 6%[12.7 µM], PLK1 PBD inh 0% and HP1b binding inh 6%.
